Compounds with a hit are over-represented: about 2.9% of the library has one in this group of screens.
ADAM17 inh: inhibits human ADAM17; recombinant ADAM17, EDANS/DABCYL FRET peptide cleavage; inhibition, % at 6.95 µM; P78536; AID 720648; 0.83% of 370,000 active;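 active = inhibition above the mean of compounds lying between control limits plus 3 SD, set per campaign, cut at about 8.5% in these data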
ADAM10 inh: ADAM10 inhibition, QFRET primary screen; inhibition, % at 7 µM; recombinant ADAM10, EDANS/DABCYL FRET peptide cleavage, 3 h; AID 720582; 0.62% of 370,000 active; O14672;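 active = inhibition above a per-campaign cutoff equal to the mean of compounds falling between control-based bounds plus 3 SD, cut at about 20% in these data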
PLCg1 inh: blocks human PLC-gamma1 enzyme activity | inhibition, % at 12.2 µM | 0.84% of 370,000 active | AID 720700 | purified PLC-gamma1, fluorogenic substrate, fluorescence; in the data active = inhibition above about 9.5%
proKLK7 act: activators of human kallikrein-7 zymogen; P49862; purified proKLK7, EDANS-DABCYL substrate fluorescence; 100% is mature enzyme control, 0% vehicle; activation, % at 7 µM; 0.9% of 370,000 active; AID 652039;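 active = activation above the mean of all tested compounds plus 3 SD, computed per campaign excluding outliers beyond control limits, cut at about 13% in these data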
PLCb3 inh: PLC-beta3 (human) inhibition, primary screen. Purified PLC-beta3, fluorogenic substrate, fluorescence. Q01970. 0.18% of 370,000 active. inhibition, % at 12.2 µM. AID 720704; in the data active = inhibition above about 11%
ADAM10 counter: counter-screen for ADAM17 exosite inhibitors: inhibitors of human ADAM10 | shares compounds with ADAM17 inh | recombinant ADAM10, EDANS/DABCYL FRET peptide cleavage, 3 h | inhibition, % at 6.95 µM | 47% of 2,900 active;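 active = mean inhibition over the triplicate runs exceeds the activity threshold set in the earlier primary screen, cut at about 20% in these data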
ADAM17 confirm: human ADAM17 inhibition, confirmation; shares compounds with ADAM17 inh; recombinant ADAM17, EDANS/DABCYL QFRET peptide cleavage; inhibition, % at 6.95 µM; 65% of 2,900 active;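 active = mean inhibition across replicates above the hit cutoff set in the primary screen, cut at about 8.5% in these data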
A number is an active result; . = inactive; / = no result given.

SMILES	ADAM17 inh	ADAM10 inh	PLCg1 inh	proKLK7 act	PLCb3 inh	ADAM10 counter	ADAM17 confirm
CCCOC(=O)c1ccc(Oc2cn[nH]c2-c2ccc(OCC)cc2O)cc1	9.8	.	.	.	.	.	12.1
CN(C)S(=O)(=O)c1ccc2nc(COCc3nc4ccc(S(=O)(=O)N(C)C)cc4[nH]3)[nH]c2c1	.	.	.	/	.	/	/
COC(=O)c1ccccc1NS(=O)(=O)c1ccc2c3c(cccc13)C(=O)N2	.	.	.	.	.	/	/
C=CCN(CC#CC(=C)C)Cc1ccc(OC)cc1OC	.	.	.	.	.	/	/
COC(=O)C1=C(N)Oc2cc(C)n(Cc3cccnc3)c(=O)c2C1c1cc(OC)ccc1OC (stereo not drawn)	.	.	.	.	.	/	/
O=[N+]([O-])CC(c1ccccc1)c1c[nH]c2ccccc12 (stereo not drawn)	.	.	.	.	.	/	/
O=C(c1cccc(Cl)c1)N1CCN(c2ccc3c(c2)C2CC3CCN2C(=O)OCc2ccccc2)CC1 (stereo not drawn)	.	.	.	.	.	/	/
COc1cccc(N(C)C(=O)[C@@H](C2CC2)[C@@H](O)c2ccc(Cl)cc2)c1	.	.	.	.	.	/	/
CC(C)(C)N(Cc1ccccc1)C(=O)CSc1nc2ccccc2c(=O)[nH]1	9.0	.	.	.	.	.	.
COC(=O)[C@H](CCSC)NC(=O)Cn1cnc2c(OCc3ccccc3)ncnc21	.	.	.	.	.	/	/
Clc1ccc(-n2c(SC/C=C/c3ccccc3)nnc2-c2cccnc2)cc1	14	.	.	.	.	.	.
COC(=O)[C@]12C[C@H](CC(=O)NCc3ccccc3)C(=O)N(Cc3cccc4ccccc34)C1=C[C@H](C1CCCC1)O[C@@H]2C	10	.	.	.	.	25	17
O=S(Cc1ccc(Br)cc1)Cc1nnc(SCc2c(F)cccc2Cl)n1-c1ccccc1 (stereo not drawn)	.	.	.	.	.	/	/
O=C(N/N=C/c1ccc[nH]1)c1cc(-c2ccc(Cl)cc2)nc2ccccc12	9.6	.	.	.	.	21.6	15.3
O=C1/C(=C\c2cccc(O)c2)SC(=S)N1Cc1ccccc1	8.8	.	.	.	.	.	.
CNS(=O)(=O)c1cccc(C(=O)OCc2cc(Cl)cc3c2OCOC3)c1	.	.	.	.	.	/	/
N#Cc1cccc(C=C(C(=O)c2ccccc2)c2ccccc2)c1	.	.	.	.	.	/	/
COc1ccc(CN(C)C(C#Cc2ccccc2)Cc2ccccc2)c(OC)c1 (stereo not drawn)	.	.	.	.	.	/	/
COc1ccc(NC(=O)COC(=O)Cc2c[nH]c3ccccc23)cc1Cl	.	.	.	.	.	/	/
Cc1nnc(SCC(=O)N(Cc2ccccc2)C(C)(C)C)[nH]c1=O	.	.	.	.	.	/	/
Cc1onc(-c2ccccc2Cl)c1C(=O)Nc1ccc2c(c1)OCO2	10.4	.	.	.	.	.	.
CCOC(=O)C1=CCN(S(=O)(=O)c2ccc(C)cc2)C1c1cccs1 (stereo not drawn)	11	.	.	.	.	.	.
CC(C)N(C(=O)[C@H]1C[C@H](CC(=O)NCCCn2ccnc2)C(=O)N2CCc3c([nH]c4cc(-c5ccco5)ccc34)[C@]12C)C(C)C	.	.	.	.	.	/	/
O=C1Nc2ccccc2C12OCC(COc1ccc(Cl)cc1)O2 (stereo not drawn)	10.9	.	.	.	.	.	.
CCN(Cc1cn(Cc2ccc(C)cc2)nn1)S(=O)(=O)c1ccccc1Br	.	.	.	.	.	/	/
S=c1[nH]nc(CNc2ccc(Cl)cc2)n1Cc1ccccc1	.	.	.	.	.	/	/
COc1ccc(CN2CCC(CNC(=O)NC(C)C)CC2)cc1	.	.	.	.	.	/	/
CN(C)c1ccc(C(CNC(=O)c2ccccc2Br)c2c[nH]c3ccccc23)cc1 (stereo not drawn)	.	.	.	.	.	/	/

Screens from PubChem BioAssay.
